Key:
Assay in all cases: DAPPL (digital affinity profiling via proximity ligation, sequencing); 10 mM Tris-HCl pH 7.5, 50 mM NaCl, 1 mM DTT, 4% glycerol, room temperature, 30 min; GST-TFs on glutathione beads, 16-mer random dsDNA library, 0.1% formaldehyde crosslink after washing; high values mean tight binding
[1] = target: T1, FLI1 (Homo sapiens, UniProt Q01543 1-452); conditions: protein: recombinant; tags: N-terminal GST; dsDNA, one strand shown
T1 sequence: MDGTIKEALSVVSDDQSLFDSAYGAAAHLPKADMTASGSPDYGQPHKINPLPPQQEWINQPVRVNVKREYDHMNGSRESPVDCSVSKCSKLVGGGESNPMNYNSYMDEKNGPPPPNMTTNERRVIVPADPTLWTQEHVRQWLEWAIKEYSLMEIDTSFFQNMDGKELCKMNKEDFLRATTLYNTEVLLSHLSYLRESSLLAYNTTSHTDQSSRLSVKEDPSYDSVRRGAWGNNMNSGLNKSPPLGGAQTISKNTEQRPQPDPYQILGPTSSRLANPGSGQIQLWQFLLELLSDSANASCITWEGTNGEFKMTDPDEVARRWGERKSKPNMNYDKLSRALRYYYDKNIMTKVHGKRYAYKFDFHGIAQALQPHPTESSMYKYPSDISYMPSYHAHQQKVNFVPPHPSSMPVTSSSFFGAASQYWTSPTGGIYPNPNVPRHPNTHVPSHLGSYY
Method in brief: (§1)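 In yeast, human transcription factors were expressed with a GST fusion, then pulled down on glutathione beads and given DNA barcodes. Pooled with a tag-only sample, they were exposed to 200 nmole of a 16-mer random double-stranded DNA library (Tris/NaCl/DTT/glycerol buffer, room temperature, 30 min), washed, crosslinked with 0.1% formaldehyde, proximity-ligated using BsaI/T4 ligase for 1 h at 37 °C, PCR-amplified and read on an Illumina NextSeq500. Each hexamer's frequency of reads for a factor, divided by the matching frequency for the tag-only sample, gives the binding signal.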

[2] = target: T2, ELK1 (Homo sapiens, UniProt P19419 1-428); conditions: protein: recombinant; tags: N-terminal GST; dsDNA, one strand shown
T2 sequence: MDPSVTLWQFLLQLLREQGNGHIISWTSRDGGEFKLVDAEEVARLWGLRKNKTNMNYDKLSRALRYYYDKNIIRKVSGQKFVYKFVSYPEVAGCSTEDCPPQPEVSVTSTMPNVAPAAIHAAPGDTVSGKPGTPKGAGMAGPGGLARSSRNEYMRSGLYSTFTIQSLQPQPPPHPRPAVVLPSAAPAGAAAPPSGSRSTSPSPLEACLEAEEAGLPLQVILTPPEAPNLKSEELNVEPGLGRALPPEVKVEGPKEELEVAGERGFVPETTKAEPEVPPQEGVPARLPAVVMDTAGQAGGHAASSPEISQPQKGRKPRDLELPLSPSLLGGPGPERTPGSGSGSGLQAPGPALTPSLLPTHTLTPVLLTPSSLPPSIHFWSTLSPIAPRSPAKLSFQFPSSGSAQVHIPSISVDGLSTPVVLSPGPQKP
Method in brief: as §1

[3] = target: T3, GABPA (Homo sapiens, UniProt Q06546 1-454); conditions: protein: recombinant; tags: N-terminal GST; dsDNA, one strand shown
T3 sequence: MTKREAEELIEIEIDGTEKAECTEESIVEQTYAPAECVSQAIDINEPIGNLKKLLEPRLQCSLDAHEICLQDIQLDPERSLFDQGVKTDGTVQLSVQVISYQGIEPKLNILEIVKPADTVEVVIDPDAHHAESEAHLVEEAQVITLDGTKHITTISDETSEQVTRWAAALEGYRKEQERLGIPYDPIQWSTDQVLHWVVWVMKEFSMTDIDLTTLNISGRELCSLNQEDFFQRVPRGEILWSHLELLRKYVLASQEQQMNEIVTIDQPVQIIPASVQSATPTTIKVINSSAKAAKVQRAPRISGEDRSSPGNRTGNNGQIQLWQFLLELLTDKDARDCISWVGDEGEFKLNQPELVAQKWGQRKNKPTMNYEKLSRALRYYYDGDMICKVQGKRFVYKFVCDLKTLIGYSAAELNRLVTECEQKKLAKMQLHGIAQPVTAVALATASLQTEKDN
Method in brief: as §1

[4] = target: T4, ERG (Homo sapiens, UniProt P11308 1-479); conditions: protein: recombinant; tags: N-terminal GST; dsDNA, one strand shown
T4 sequence: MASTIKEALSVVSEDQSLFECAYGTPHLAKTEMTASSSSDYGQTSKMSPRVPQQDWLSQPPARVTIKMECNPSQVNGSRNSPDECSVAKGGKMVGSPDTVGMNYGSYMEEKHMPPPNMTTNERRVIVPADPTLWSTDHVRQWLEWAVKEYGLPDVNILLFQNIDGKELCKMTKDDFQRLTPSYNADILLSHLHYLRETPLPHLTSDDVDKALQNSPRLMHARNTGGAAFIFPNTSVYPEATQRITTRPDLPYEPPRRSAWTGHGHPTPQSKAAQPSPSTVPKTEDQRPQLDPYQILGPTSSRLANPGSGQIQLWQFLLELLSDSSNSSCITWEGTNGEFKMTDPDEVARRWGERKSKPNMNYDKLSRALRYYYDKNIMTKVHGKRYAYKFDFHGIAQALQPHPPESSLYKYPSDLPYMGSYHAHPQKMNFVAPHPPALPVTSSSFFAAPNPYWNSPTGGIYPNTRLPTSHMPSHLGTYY
Method in brief: as §1

[5] = target: ELF1 (Homo sapiens, UniProt P32519 1-619); conditions: protein: recombinant; tags: N-terminal GST; dsDNA, one strand shown
Method in brief: as §1

[6] = target: T5, EHF (Homo sapiens, UniProt Q9NZC4 1-300); conditions: protein: recombinant; tags: N-terminal GST; dsDNA, one strand shown
T5 sequence: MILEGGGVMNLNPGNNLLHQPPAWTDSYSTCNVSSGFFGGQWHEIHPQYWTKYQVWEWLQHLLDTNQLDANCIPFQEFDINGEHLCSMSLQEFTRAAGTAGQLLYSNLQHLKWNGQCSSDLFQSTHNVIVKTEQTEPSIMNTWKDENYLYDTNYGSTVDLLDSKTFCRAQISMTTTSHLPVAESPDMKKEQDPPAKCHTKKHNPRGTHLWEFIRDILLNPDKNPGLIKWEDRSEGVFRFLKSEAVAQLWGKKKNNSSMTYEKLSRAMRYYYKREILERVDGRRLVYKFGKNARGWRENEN
Method in brief: as §1

[7] = target: SPI1 (Homo sapiens, UniProt P17947 1-270); conditions: protein: recombinant; tags: N-terminal GST; dsDNA, one strand shown
Method in brief: as §1

[8] = target: SPIB (Homo sapiens, UniProt Q01892 1-262); conditions: protein: recombinant; tags: N-terminal GST; dsDNA, one strand shown
Method in brief: as §1

[9] = target: T6, ELK3 (Homo sapiens, UniProt P41970 1-407); conditions: protein: recombinant; tags: N-terminal GST; dsDNA, one strand shown
T6 sequence: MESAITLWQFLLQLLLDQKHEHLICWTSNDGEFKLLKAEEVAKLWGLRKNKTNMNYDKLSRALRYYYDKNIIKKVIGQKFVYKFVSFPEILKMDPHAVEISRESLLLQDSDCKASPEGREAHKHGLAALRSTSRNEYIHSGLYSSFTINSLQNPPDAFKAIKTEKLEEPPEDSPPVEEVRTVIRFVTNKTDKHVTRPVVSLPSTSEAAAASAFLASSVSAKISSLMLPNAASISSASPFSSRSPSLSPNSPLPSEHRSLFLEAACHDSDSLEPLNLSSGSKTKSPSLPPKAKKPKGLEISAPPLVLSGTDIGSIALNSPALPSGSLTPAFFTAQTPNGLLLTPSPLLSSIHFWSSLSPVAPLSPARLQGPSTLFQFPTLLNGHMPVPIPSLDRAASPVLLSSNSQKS
Method in brief: as §1

[10] = target: T7, FEV (Homo sapiens, UniProt Q99581 1-238); conditions: protein: recombinant; tags: N-terminal GST; dsDNA, one strand shown
T7 sequence: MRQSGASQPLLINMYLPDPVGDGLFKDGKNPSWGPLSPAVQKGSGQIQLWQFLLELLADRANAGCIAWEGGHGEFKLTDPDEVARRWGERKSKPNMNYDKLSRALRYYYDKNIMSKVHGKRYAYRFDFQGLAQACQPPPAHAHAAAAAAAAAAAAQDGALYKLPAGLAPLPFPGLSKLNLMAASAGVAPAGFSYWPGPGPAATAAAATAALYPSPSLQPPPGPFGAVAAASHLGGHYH
Method in brief: as §1

[11] = target: ETV5 (Homo sapiens, UniProt P41161 1-510); conditions: protein: recombinant; tags: N-terminal GST; dsDNA, one strand shown
Method in brief: as §1

[12] = target: HSF1 (Homo sapiens, UniProt Q00613 1-529); conditions: protein: recombinant; tags: N-terminal GST; chain copies: 3; dsDNA, one strand shown
Method in brief: as §1

[13] = target: T8, SPIC (Homo sapiens, UniProt Q8N5J4 1-248); conditions: protein: recombinant; tags: N-terminal GST; dsDNA, one strand shown
T8 sequence: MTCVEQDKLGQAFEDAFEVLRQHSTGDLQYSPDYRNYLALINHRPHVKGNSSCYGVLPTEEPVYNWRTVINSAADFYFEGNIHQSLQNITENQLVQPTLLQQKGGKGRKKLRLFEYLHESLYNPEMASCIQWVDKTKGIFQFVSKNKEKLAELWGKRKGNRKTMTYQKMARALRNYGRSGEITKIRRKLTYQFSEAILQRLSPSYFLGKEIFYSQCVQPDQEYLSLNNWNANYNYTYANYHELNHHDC
Method in brief: as §1

[14] = target: ELF4 (Homo sapiens, UniProt Q99607 1-663); conditions: protein: recombinant; tags: N-terminal GST; dsDNA, one strand shown
Method in brief: as §1

[15] = target: T9, ELK4 (Homo sapiens, UniProt P28324-2 1-405); conditions: protein: recombinant; tags: N-terminal GST; dsDNA, one strand shown
T9 sequence: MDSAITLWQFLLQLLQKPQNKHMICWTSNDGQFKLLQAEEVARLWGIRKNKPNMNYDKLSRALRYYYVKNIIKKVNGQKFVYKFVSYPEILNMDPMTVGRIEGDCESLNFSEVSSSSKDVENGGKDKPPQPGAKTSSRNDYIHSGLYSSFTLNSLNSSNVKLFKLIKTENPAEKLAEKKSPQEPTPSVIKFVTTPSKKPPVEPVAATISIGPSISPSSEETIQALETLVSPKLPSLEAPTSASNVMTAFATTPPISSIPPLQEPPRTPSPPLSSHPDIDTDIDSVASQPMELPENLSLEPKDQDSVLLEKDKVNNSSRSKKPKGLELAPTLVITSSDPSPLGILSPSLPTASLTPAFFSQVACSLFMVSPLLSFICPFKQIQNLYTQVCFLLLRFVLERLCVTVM
Method in brief: as §1

[16] = target: T10, ETV2 (Homo sapiens, UniProt O00321 1-342); conditions: protein: recombinant; tags: N-terminal GST; dsDNA, one strand shown
T10 sequence: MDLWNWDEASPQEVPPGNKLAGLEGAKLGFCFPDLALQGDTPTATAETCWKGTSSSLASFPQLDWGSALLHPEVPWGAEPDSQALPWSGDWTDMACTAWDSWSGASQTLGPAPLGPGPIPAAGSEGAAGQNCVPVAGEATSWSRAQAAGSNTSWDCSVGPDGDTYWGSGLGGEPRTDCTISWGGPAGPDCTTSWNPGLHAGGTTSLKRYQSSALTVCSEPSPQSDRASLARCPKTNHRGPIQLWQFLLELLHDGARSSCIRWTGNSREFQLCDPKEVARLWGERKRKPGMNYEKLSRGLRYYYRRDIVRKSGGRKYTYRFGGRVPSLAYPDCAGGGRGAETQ
Method in brief: as §1

[17] = target: T11, ELF3 (Homo sapiens, UniProt P78545 1-371); conditions: protein: recombinant; tags: N-terminal GST; dsDNA, one strand shown
T11 sequence: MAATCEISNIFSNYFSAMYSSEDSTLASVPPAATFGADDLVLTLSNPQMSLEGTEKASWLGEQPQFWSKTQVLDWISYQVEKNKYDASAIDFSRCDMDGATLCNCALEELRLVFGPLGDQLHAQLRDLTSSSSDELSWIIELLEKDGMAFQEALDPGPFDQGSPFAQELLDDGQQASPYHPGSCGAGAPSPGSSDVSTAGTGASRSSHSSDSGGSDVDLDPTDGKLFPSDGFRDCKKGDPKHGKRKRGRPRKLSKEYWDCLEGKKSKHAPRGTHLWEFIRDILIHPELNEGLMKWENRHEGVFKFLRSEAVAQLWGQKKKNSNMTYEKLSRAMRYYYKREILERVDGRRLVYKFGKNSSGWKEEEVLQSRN
Method in brief: as §1

[18] = target: CRX (Homo sapiens, UniProt O43186 1-299); conditions: protein: recombinant; tags: N-terminal GST; dsDNA, one strand shown
Method in brief: as §1

[19] = target: ETV1 (Homo sapiens, UniProt P50549 1-477); conditions: protein: recombinant; tags: N-terminal GST; dsDNA, one strand shown
Method in brief: as §1

ETV5, sequence (P41161 whole entry): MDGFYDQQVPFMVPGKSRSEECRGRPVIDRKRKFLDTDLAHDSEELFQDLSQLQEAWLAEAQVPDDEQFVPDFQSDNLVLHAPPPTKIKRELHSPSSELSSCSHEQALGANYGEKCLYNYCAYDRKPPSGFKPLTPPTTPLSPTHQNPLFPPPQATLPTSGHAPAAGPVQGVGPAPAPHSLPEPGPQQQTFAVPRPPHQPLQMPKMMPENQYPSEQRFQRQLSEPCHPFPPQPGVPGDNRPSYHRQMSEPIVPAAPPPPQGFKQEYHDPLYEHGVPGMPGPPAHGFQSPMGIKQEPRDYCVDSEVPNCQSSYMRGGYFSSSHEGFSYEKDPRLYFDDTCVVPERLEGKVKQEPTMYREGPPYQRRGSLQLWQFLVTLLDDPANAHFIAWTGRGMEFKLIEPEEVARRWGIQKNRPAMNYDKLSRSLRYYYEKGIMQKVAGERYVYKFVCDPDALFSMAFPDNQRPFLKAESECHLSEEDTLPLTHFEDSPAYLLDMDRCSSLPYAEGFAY
ELF4, sequence (Q99607 whole entry): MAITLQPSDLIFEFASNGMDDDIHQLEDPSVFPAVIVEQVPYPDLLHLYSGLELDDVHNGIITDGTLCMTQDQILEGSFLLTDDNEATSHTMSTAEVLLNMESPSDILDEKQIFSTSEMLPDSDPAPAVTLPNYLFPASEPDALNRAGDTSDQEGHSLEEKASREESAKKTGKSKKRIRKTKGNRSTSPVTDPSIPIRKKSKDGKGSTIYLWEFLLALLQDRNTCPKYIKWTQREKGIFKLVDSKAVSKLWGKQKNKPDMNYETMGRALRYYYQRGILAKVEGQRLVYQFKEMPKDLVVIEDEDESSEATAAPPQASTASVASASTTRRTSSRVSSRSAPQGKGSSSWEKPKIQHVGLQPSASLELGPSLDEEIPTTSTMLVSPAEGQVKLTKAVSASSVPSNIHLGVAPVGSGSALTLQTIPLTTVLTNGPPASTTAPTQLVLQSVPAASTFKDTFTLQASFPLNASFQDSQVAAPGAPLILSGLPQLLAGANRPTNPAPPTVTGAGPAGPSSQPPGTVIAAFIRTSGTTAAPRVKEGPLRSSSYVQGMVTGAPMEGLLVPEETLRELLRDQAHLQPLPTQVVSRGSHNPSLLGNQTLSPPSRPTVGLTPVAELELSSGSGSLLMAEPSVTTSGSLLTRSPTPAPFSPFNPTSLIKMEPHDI
ETV1, sequence (P50549 whole entry): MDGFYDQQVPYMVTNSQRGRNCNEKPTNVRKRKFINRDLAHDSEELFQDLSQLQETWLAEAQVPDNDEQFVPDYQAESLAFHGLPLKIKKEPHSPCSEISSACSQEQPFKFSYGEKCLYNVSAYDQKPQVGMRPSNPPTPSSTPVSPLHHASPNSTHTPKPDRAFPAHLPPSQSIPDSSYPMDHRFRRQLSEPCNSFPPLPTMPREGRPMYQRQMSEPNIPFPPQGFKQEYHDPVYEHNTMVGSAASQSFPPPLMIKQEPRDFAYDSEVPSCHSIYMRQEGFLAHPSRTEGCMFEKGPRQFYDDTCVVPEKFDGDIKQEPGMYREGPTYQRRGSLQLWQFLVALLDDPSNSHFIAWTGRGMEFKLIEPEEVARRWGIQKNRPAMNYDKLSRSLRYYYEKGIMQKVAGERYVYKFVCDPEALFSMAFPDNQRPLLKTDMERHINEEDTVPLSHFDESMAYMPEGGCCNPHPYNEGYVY
SPIB, sequence (Q01892 whole entry): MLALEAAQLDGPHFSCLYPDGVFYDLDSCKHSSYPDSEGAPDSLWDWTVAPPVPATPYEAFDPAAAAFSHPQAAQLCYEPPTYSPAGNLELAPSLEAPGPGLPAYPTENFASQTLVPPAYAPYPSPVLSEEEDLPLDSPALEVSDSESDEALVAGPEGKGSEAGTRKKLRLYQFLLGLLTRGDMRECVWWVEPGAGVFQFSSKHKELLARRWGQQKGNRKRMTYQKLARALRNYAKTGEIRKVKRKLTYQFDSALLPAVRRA
CRX, sequence (O43186 whole entry): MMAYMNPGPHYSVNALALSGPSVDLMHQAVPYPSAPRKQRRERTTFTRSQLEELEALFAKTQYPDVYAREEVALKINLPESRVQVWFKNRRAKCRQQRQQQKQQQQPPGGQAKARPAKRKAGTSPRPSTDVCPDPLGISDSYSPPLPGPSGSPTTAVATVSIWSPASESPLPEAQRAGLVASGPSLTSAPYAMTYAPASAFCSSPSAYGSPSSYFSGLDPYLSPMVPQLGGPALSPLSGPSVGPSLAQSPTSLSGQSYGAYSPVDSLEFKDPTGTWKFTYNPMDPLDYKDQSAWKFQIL
ELF1, sequence (P32519 whole entry): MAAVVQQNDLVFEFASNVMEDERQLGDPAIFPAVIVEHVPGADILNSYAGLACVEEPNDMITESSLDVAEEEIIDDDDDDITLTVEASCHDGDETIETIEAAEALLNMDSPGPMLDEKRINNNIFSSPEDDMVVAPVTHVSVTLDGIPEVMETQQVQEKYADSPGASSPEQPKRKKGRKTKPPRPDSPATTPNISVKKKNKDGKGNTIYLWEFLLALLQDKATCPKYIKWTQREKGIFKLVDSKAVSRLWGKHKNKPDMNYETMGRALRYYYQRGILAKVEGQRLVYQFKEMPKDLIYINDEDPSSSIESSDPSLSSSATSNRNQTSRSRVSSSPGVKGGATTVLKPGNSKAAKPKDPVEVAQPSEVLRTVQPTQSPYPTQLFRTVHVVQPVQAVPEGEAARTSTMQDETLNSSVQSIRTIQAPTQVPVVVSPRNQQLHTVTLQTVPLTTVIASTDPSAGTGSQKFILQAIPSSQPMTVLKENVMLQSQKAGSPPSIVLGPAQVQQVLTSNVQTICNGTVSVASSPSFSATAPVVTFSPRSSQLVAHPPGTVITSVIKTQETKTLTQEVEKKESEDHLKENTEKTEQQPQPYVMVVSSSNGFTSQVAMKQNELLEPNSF
HSF1, sequence (Q00613 whole entry): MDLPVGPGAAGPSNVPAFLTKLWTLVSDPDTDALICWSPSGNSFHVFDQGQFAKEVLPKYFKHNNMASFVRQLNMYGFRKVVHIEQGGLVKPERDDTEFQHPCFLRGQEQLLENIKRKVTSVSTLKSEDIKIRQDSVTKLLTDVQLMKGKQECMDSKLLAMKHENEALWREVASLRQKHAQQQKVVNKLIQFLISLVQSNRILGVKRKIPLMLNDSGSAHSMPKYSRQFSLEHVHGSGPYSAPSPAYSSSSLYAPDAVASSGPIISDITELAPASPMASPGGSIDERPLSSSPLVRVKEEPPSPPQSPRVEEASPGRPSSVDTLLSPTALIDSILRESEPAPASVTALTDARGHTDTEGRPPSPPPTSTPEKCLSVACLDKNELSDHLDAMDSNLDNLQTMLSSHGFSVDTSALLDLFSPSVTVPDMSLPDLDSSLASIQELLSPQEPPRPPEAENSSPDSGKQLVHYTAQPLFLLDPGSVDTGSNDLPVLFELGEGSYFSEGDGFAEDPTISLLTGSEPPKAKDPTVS

## TTCCAT
[1]
  binding signal: 1.38 fold enrichment (6-mer frequency, TF over GST control)
[2]
  binding signal: 1.29 fold enrichment (6-mer frequency, TF over GST control)
[3]
  binding signal: 1.22 fold enrichment (6-mer frequency, TF over GST control)
[4]
  binding signal: 1.25 fold enrichment (6-mer frequency, TF over GST control)
[5]
  binding signal: 1.33 fold enrichment (6-mer frequency, TF over GST control)
[6]
  binding signal: 1.28 fold enrichment (6-mer frequency, TF over GST control)
[7]
  binding signal: 1.34 fold enrichment (6-mer frequency, TF over GST control)
[8]
  binding signal: 1.32 fold enrichment (6-mer frequency, TF over GST control)
[9]
  binding signal: 1.28 fold enrichment (6-mer frequency, TF over GST control)
[10]
  binding signal: 1.18 fold enrichment (6-mer frequency, TF over GST control)
[11]
  binding signal: 1.36 fold enrichment (6-mer frequency, TF over GST control)
[12]
  binding signal: 1.74 fold enrichment (6-mer frequency, TF over GST control)
[13]
  binding signal: 1.19 fold enrichment (6-mer frequency, TF over GST control)
[14]
  binding signal: 1.27 fold enrichment (6-mer frequency, TF over GST control)
[15]
  binding signal: 1.42 fold enrichment (6-mer frequency, TF over GST control)
[16]
  binding signal: 1.23 fold enrichment (6-mer frequency, TF over GST control)
[17]
  binding signal: 1.2 fold enrichment (6-mer frequency, TF over GST control)
[18]
  binding signal: 1.43 fold enrichment (6-mer frequency, TF over GST control)
[19]
  binding signal: 1.25 fold enrichment (6-mer frequency, TF over GST control)

From paper PMC7862700, “An all-to-all approach to the identification of sequence-specific readers for epigenetic DNA modifications on cytosine”
